Data on 17 sequences can be found in article PMC11006913.

Positions count from the first letter of the chain named.

Common to all, as to assay: PBM; 200 nM protein, PBS
Holding throughout (details): dsDNA, one strand shown

The target of assay [1] is NKX2-5 (Homo sapiens, UniProt P52952 125-210, R139K).
Assay [2] concerns the target T1, NKX2-6 (Homo sapiens, UniProt A6NCS4 118-204, R150C).
T1 sequence: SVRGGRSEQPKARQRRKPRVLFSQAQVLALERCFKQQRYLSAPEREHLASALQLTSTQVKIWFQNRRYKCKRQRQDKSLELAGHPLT

Assay [3] deals with T2, NKX2-6 (Homo sapiens, UniProt A6NCS4 118-204).
T2 sequence: T1 sequence with C33R

The target of assay [4] is T3, NKX2-6 (Homo sapiens, UniProt A6NCS4 118-204, F151L).
T3 sequence: T1 sequence with C33R, F34L

Assay [5] deals with NKX3-2 (Homo sapiens, UniProt P78367 192-278, P234S).
For assay [6], the target named is NKX2-5 (Homo sapiens, UniProt P52952 125-210).
For assay [7], the target named is NKX3-2 (Homo sapiens, UniProt P78367 192-278).
In assay [8] the target is PROP1 (Homo sapiens, UniProt O75360 56-141).
Assay [9] concerns the target PROP1 (Homo sapiens, UniProt O75360 56-141, R99H).
Assay [10] deals with PROP1 (Homo sapiens, UniProt O75360 56-141, F88S).
Another assay concerns the target T4, NKX2-4 (Homo sapiens, UniProt Q9H2Z4 175-261, R246Q).
T4 sequence: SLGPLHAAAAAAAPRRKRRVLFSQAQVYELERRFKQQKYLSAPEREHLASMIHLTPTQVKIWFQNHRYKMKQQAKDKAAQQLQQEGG

Assay [11] concerns the target ALX3 (Homo sapiens, UniProt O95076 139-225, N203Q).
For assay [12], the target named is ALX3 (Homo sapiens, UniProt O95076 139-225).
Assay [13] has as its target ALX3 (Homo sapiens, UniProt O95076 139-225, L168Q).
Assay [14] concerns the target ALX3 (Homo sapiens, UniProt O95076 139-225, L168V).
The target in assay [15] is ALX3 (Homo sapiens, UniProt O95076 139-225, N203S).
The target of assay [16] is MSX2 (Homo sapiens, UniProt P35548 130-214, R199I).
For assay [17], the target named is MSX2 (Homo sapiens, UniProt P35548 130-214).
Assay [18] addresses MSX2 (Homo sapiens, UniProt P35548 130-214, F161Y).

Sequence of NKX2-5 (Homo sapiens, UniProt P52952 125-210, R139K) (P52952 125-210 R139K): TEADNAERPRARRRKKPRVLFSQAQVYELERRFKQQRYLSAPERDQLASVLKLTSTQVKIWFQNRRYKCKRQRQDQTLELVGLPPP
Sequence of NKX2-5 (Homo sapiens, UniProt P52952 125-210) (P52952 125-210): as the sequence (P52952 125-210 R139K) above, with K15R counted along it
Sequence of NKX3-2 (Homo sapiens, UniProt P78367 192-278, P234S) (P78367 192-278 P234S): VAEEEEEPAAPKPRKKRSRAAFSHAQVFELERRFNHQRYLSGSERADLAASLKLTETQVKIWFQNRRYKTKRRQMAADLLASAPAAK
Sequence of NKX3-2 (Homo sapiens, UniProt P78367 192-278) (P78367 192-278): as the sequence (P78367 192-278 P234S) above, with S43P counted along it
Sequence of MSX2 (Homo sapiens, UniProt P35548 130-214, R199I) (P35548 130-214 R199I): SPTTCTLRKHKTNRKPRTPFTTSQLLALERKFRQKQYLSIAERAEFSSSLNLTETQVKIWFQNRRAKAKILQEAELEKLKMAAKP
Sequence of ALX3 (Homo sapiens, UniProt O95076 139-225) (O95076 139-225): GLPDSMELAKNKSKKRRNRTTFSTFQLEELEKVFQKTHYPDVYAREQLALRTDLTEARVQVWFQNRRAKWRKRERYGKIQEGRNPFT
Sequence of PROP1 (Homo sapiens, UniProt O75360 56-141, F88S) (O75360 56-141 F88S): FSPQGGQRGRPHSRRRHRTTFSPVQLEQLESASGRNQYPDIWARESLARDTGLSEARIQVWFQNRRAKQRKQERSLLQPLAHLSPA
Sequence of ALX3 (Homo sapiens, UniProt O95076 139-225, N203Q) (O95076 139-225 N203Q): as the sequence (O95076 139-225) above, with N65Q counted along it
Sequence of ALX3 (Homo sapiens, UniProt O95076 139-225, L168V) (O95076 139-225 L168V): as the sequence (O95076 139-225) above, with L30V counted along it
Sequence of MSX2 (Homo sapiens, UniProt P35548 130-214) (P35548 130-214): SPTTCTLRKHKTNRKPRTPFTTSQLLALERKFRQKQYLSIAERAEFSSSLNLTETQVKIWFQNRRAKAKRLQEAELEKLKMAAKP
Sequence of PROP1 (Homo sapiens, UniProt O75360 56-141, R99H) (O75360 56-141 R99H): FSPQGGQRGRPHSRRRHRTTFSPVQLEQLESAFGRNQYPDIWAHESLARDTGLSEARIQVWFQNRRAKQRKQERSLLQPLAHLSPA
Sequence of ALX3 (Homo sapiens, UniProt O95076 139-225, L168Q) (O95076 139-225 L168Q): as the sequence (O95076 139-225) above, with L30Q counted along it
Sequence of PROP1 (Homo sapiens, UniProt O75360 56-141) (O75360 56-141): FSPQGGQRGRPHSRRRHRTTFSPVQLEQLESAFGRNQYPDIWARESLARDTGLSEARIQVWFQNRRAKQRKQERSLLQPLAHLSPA
Sequence of MSX2 (Homo sapiens, UniProt P35548 130-214, F161Y) (P35548 130-214 F161Y): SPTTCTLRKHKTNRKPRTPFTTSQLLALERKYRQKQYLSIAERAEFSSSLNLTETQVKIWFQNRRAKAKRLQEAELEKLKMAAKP
Sequence of ALX3 (Homo sapiens, UniProt O95076 139-225, N203S) (O95076 139-225 N203S): as the sequence (O95076 139-225) above, with N65S counted along it

ACACTTAG: the binding signal with NKX2-5 [1] was 12.6 upbm affinity estimate (log intensity, higher = more binding, comparable within an allelic series); with NKX2-6 [2], 11.7 upbm affinity estimate (log intensity, higher = more binding, comparable within an allelic series); in the assay with NKX2-6 [3] it was 13.5 upbm affinity estimate (log intensity, higher = more binding, comparable within an allelic series); with NKX2-6 [4], 11 upbm affinity estimate (log intensity, higher = more binding, comparable within an allelic series); in the assay with NKX3-2 [5], 12.8 upbm affinity estimate (log intensity, higher = more binding, comparable within an allelic series); in the assay with NKX2-5 [6], 12.5 upbm affinity estimate (log intensity, higher = more binding, comparable within an allelic series). For the same sequence, the binding signal with NKX3-2 [7] was 12.8 upbm affinity estimate (log intensity, higher = more binding, comparable within an allelic series).

GCGCGTCC: the binding signal with NKX2-5 [1] is 8.83 upbm affinity estimate (log intensity, higher = more binding, comparable within an allelic series); with NKX2-6 [2], 9.52 upbm affinity estimate (log intensity, higher = more binding, comparable within an allelic series); in the assay with PROP1 [8] it was 6.74 upbm affinity estimate (log intensity, higher = more binding, comparable within an allelic series); with PROP1 [9] it was 6.79 upbm affinity estimate (log intensity, higher = more binding, comparable within an allelic series); with PROP1 [10], 6.63 upbm affinity estimate (log intensity, higher = more binding, comparable within an allelic series); with NKX3-2 [5], 10.6 upbm affinity estimate (log intensity, higher = more binding, comparable within an allelic series). Further, the binding signal is 8.91 upbm affinity estimate (log intensity, higher = more binding, comparable within an allelic series) with NKX2-5 [6] and 10.6 upbm affinity estimate (log intensity, higher = more binding, comparable within an allelic series) in the assay with NKX3-2 [7].

On to CGTTCCGC, for which the binding signal with NKX2-5 [1] was 8.99 upbm affinity estimate (log intensity, higher = more binding, comparable within an allelic series); with NKX2-6 [3], 9.44 upbm affinity estimate (log intensity, higher = more binding, comparable within an allelic series); with NKX2-6 [4] it was 9.27 upbm affinity estimate (log intensity, higher = more binding, comparable within an allelic series); in the assay with NKX2-5 [6], 8.75 upbm affinity estimate (log intensity, higher = more binding, comparable within an allelic series).

On to ACTTAAGA, for which the binding signal was 12.3 upbm affinity estimate (log intensity, higher = more binding, comparable within an allelic series) with NKX2-5 [1]; 13.4 upbm affinity estimate (log intensity, higher = more binding, comparable within an allelic series) in the assay with NKX2-6 [3]; 12.9 upbm affinity estimate (log intensity, higher = more binding, comparable within an allelic series) in the assay with NKX2-4; 10.8 upbm affinity estimate (log intensity, higher = more binding, comparable within an allelic series) with NKX2-6 [4].

On to CACACTTA, for which the binding signal is 12.5 upbm affinity estimate (log intensity, higher = more binding, comparable within an allelic series) in the assay with NKX2-5 [1]; 11.7 upbm affinity estimate (log intensity, higher = more binding, comparable within an allelic series) with NKX2-6 [2]; 13.5 upbm affinity estimate (log intensity, higher = more binding, comparable within an allelic series) in the assay with NKX2-6 [3]; 10.9 upbm affinity estimate (log intensity, higher = more binding, comparable within an allelic series) in the assay with NKX2-6 [4]; 12.6 upbm affinity estimate (log intensity, higher = more binding, comparable within an allelic series) with NKX3-2 [5]; 12.4 upbm affinity estimate (log intensity, higher = more binding, comparable within an allelic series) with NKX2-5 [6]. In the assay with NKX3-2 [7], the binding signal is 12.7 upbm affinity estimate (log intensity, higher = more binding, comparable within an allelic series).

Turning to AGTCCTTA, the binding signal in the assay with NKX2-5 [1] was 11.3 upbm affinity estimate (log intensity, higher = more binding, comparable within an allelic series); with NKX2-6 [2] it was 10.8 upbm affinity estimate (log intensity, higher = more binding, comparable within an allelic series); with NKX2-5 [6], 11.2 upbm affinity estimate (log intensity, higher = more binding, comparable within an allelic series).

For CGACCTCG, the binding signal is 9.01 upbm affinity estimate (log intensity, higher = more binding, comparable within an allelic series) with NKX2-5 [1]; 7.77 upbm affinity estimate (log intensity, higher = more binding, comparable within an allelic series) in the assay with ALX3 [11]; 7.62 upbm affinity estimate (log intensity, higher = more binding, comparable within an allelic series) in the assay with ALX3 [12]; 7.78 upbm affinity estimate (log intensity, higher = more binding, comparable within an allelic series) in the assay with ALX3 [13]; 7.74 upbm affinity estimate (log intensity, higher = more binding, comparable within an allelic series) with ALX3 [14]; 7.75 upbm affinity estimate (log intensity, higher = more binding, comparable within an allelic series) in the assay with ALX3 [15]. The binding signal with NKX2-5 [6] was 9.16 upbm affinity estimate (log intensity, higher = more binding, comparable within an allelic series).

With CAAGTGGG, the binding signal in the assay with NKX2-5 [1] was 12.3 upbm affinity estimate (log intensity, higher = more binding, comparable within an allelic series); with NKX2-6 [2] it was 11.7 upbm affinity estimate (log intensity, higher = more binding, comparable within an allelic series); with NKX2-5 [6], 12.3 upbm affinity estimate (log intensity, higher = more binding, comparable within an allelic series).

As to AGCCCAGG, the binding signal in the assay with NKX2-5 [1] is 8.68 upbm affinity estimate (log intensity, higher = more binding, comparable within an allelic series); with MSX2 [16], 9.6 upbm affinity estimate (log intensity, higher = more binding, comparable within an allelic series); with MSX2 [17], 9.67 upbm affinity estimate (log intensity, higher = more binding, comparable within an allelic series); with MSX2 [18], 9.66 upbm affinity estimate (log intensity, higher = more binding, comparable within an allelic series); with NKX3-2 [5], 10.1 upbm affinity estimate (log intensity, higher = more binding, comparable within an allelic series); in the assay with NKX2-5 [6], 8.63 upbm affinity estimate (log intensity, higher = more binding, comparable within an allelic series). Besides, the binding signal with NKX3-2 [7] was 10.1 upbm affinity estimate (log intensity, higher = more binding, comparable within an allelic series).

For the sequence GAAGTGGA, the binding signal is 11.7 upbm affinity estimate (log intensity, higher = more binding, comparable within an allelic series) in the assay with NKX2-5 [1]; 11.3 upbm affinity estimate (log intensity, higher = more binding, comparable within an allelic series) with NKX2-6 [2]; 12.5 upbm affinity estimate (log intensity, higher = more binding, comparable within an allelic series) in the assay with NKX3-2 [5]; 11.8 upbm affinity estimate (log intensity, higher = more binding, comparable within an allelic series) with NKX2-5 [6]; 12.6 upbm affinity estimate (log intensity, higher = more binding, comparable within an allelic series) with NKX3-2 [7].

In the case of GCGGCCAC, the binding signal is 8.75 upbm affinity estimate (log intensity, higher = more binding, comparable within an allelic series) with NKX2-5 [1]; 9.34 upbm affinity estimate (log intensity, higher = more binding, comparable within an allelic series) with NKX2-6 [2]; 8.78 upbm affinity estimate (log intensity, higher = more binding, comparable within an allelic series) with NKX2-5 [6].

Take AAGTGGCG: the binding signal with NKX2-5 [1] is 12.2 upbm affinity estimate (log intensity, higher = more binding, comparable within an allelic series); with NKX2-6 [2], 11.6 upbm affinity estimate (log intensity, higher = more binding, comparable within an allelic series); with NKX3-2 [5], 12.7 upbm affinity estimate (log intensity, higher = more binding, comparable within an allelic series); with NKX2-5 [6], 12.2 upbm affinity estimate (log intensity, higher = more binding, comparable within an allelic series); with NKX3-2 [7], 12.8 upbm affinity estimate (log intensity, higher = more binding, comparable within an allelic series).

Take AAGTGGGT: the binding signal is 12.4 upbm affinity estimate (log intensity, higher = more binding, comparable within an allelic series) with NKX2-5 [1]; 11.6 upbm affinity estimate (log intensity, higher = more binding, comparable within an allelic series) in the assay with NKX2-6 [2]; 13.5 upbm affinity estimate (log intensity, higher = more binding, comparable within an allelic series) with NKX2-6 [3]; 10.5 upbm affinity estimate (log intensity, higher = more binding, comparable within an allelic series) with NKX2-6 [4]; 12.7 upbm affinity estimate (log intensity, higher = more binding, comparable within an allelic series) with NKX3-2 [5]; 12.3 upbm affinity estimate (log intensity, higher = more binding, comparable within an allelic series) in the assay with NKX2-5 [6]. Besides, the binding signal with NKX3-2 [7] was 12.8 upbm affinity estimate (log intensity, higher = more binding, comparable within an allelic series).

As to CTAAGTAC, the binding signal is 12.3 upbm affinity estimate (log intensity, higher = more binding, comparable within an allelic series) with NKX2-5 [1]; 11.7 upbm affinity estimate (log intensity, higher = more binding, comparable within an allelic series) with NKX2-6 [2]; 13.4 upbm affinity estimate (log intensity, higher = more binding, comparable within an allelic series) with NKX2-6 [3]; 10.5 upbm affinity estimate (log intensity, higher = more binding, comparable within an allelic series) with NKX2-6 [4]; 12.5 upbm affinity estimate (log intensity, higher = more binding, comparable within an allelic series) with NKX3-2 [5]; 12.2 upbm affinity estimate (log intensity, higher = more binding, comparable within an allelic series) in the assay with NKX2-5 [6]. Also, the binding signal in the assay with NKX3-2 [7] is 12.6 upbm affinity estimate (log intensity, higher = more binding, comparable within an allelic series).

As for CCTCCGGA, the binding signal is 8.88 upbm affinity estimate (log intensity, higher = more binding, comparable within an allelic series) in the assay with NKX2-5 [1]; 9.54 upbm affinity estimate (log intensity, higher = more binding, comparable within an allelic series) in the assay with NKX2-6 [2]; 8.86 upbm affinity estimate (log intensity, higher = more binding, comparable within an allelic series) in the assay with NKX2-5 [6].

On to ACCGCGGG, for which the binding signal with NKX2-5 [1] was 8.49 upbm affinity estimate (log intensity, higher = more binding, comparable within an allelic series); with NKX2-5 [6] it was 8.44 upbm affinity estimate (log intensity, higher = more binding, comparable within an allelic series).

CACTAAAG: the binding signal with NKX2-5 [1] was 10.9 upbm affinity estimate (log intensity, higher = more binding, comparable within an allelic series); in the assay with NKX2-5 [6], 10.8 upbm affinity estimate (log intensity, higher = more binding, comparable within an allelic series).
